Screens as filed in PubChem BioAssay.
APE1 inh = APE1 (human) endonuclease inhibition; AID 2517; 350,000 compounds, 0.35% hits; P27695; Potency, µM (top dose mostly 65.8 µM), for the others: at the highest dose activity change, negative = inhibition, actives largely listed as inhibitors; recombinant APE1, TAMRA/BHQ-2 abasic DNA cleavage fluorescence;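 further: plate controls were vehicle for no effect and reference inhibitor for full effect; nearly all actives have a fitted effect of over 55% in size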
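0.75 nM APE1 + cpd, 15 min RT; start w/ 50 nM TAMRA/BHQ-2 THF-abasic dsDNA; kinetic fluor 525/598 nm ×3 reads @60 s; Δ(read3−read1); normalized to DMSO and NSC13755 control wells.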
FEN1 inhibitor = human FEN1 inhibition; 390,000 compounds, 0.35% hits; Recombinant FEN1 flap cleavage, fluorescence, 15 min; AID 588795; P39748; Potency, µM (titrated, usually from 114 µM), without a hit: at the top dose activity change, negative = inhibition, most hits filed as inhibitors; further: nearly all actives have a fitted effect of over 65% in size
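Concentration–response screening of FEN1 (10 nM): 15 min compound preincubation at room temperature, reaction started with 50 nM substrate and read at 0 and 15 min. Corrected, normalized data were fitted by a four-parameter Hill equation.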
BLM helicase inh = Bloom syndrome helicase (human) inhibition; P54132; recombinant BLM DNA unwinding, fluorescence dequenching; Potency, µM (highest dose often 56.1 µM), inactives show at the highest dose activity change, negative = inhibition, hits mostly inhibitors; 350,000 compounds, 0.2% hits; AID 2528;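 further: plate controls were vehicle for no effect and no enzyme for full effect; nearly all actives have a fitted effect of over 35% in size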
RECQ1 inh-1 = blocks DNA unwinding by human RECQ1; Potency, µM (top dose mostly 57.3 µM), for inactives: at the highest dose activity, negative = inhibition, hits mostly inhibitors; AID 2549; 240,000 compounds, 0.54% hits; P46063; RECQ1 DNA unwinding, red fluorescence kinetic read;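 further: plate controls were vehicle for no effect and no enzyme for full effect; nearly all actives have a fitted effect of over 30% in size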
Target sequence (P46063 whole entry, looked up): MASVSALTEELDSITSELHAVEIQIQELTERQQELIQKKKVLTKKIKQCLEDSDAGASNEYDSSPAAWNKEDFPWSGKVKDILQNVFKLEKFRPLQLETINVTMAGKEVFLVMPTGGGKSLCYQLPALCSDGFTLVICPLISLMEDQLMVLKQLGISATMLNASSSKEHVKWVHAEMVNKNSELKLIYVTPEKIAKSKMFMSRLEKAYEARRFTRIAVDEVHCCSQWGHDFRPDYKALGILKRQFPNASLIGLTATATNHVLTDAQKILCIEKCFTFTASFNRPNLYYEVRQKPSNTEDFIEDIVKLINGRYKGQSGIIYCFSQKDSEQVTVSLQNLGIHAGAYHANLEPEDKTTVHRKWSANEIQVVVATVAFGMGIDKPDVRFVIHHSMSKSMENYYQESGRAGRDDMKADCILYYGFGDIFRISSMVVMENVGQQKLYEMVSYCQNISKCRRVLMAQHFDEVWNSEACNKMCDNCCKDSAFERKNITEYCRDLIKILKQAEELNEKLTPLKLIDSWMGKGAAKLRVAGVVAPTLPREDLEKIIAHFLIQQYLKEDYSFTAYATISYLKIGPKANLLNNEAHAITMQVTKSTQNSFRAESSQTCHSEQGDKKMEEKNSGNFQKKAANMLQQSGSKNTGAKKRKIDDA
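RECQ1T1 50 nM; forked duplex (20 bp + 30-nt ss tails) 200 nM, ATP 2 mM final; pH 8.0, 2 mM MgCl2, 2.5 ug/ml poly(dI-dC); 15 min compound preincubation; discontinuous kinetic read over 2 h at RT.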
PGK inhibitor = T. brucei PGK inhibition; Potency, µM (doses to about 57.5 µM), for inactives: top-dose activity change, negative = inhibition, actives largely listed as inhibitors; AID 602233; 380,000 compounds, 0.043% hits; PGK/GAPDH coupled, Kinase-Glo luminescence, 60 min; further: nearly all actives have a fitted effect of over 60% in size
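Luminescent ATP detection (Kinase-Glo Plus) follows a 60-minute room-temperature incubation, with wells lacking PGK as controls. Buffer: 100 mM TEA (pH 7.6), 5 mM MgCl2, 0.01% Tween-20. Coupling enzyme GAPDH (100 nM final) supplies unstable 1,3-BPG in-well.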
RECQ1 conf = confirmation of human RECQ1 helicase inhibitors; shares compounds with RECQ1 inh-1; Potency, µM (top dose mostly 229 µM), for the others: at the highest dose activity change, negative = inhibition, most hits filed as inhibitors; RECQ1 helicase DNA unwinding, fluorescence; AID 2708; 610 compounds, 28% hits; further: nearly all actives have a fitted effect of over 45% in size
RECQ1 ADP FP = ADP displacement flagged in RECQ1 inhibitor counter-screen; shares compounds with RECQ1 inh-1; Potency, µM (top dose mostly 228 µM), for the others: at the highest dose activity change, negative = inhibition, usual class: inhibitors; ADP fluorescence polarization displacement counterscreen; AID 2711; 530 compounds, 27% hits; further: nearly all actives have a fitted effect of over 45% in size
RECQ1 inh-2 = RECQ1 helicase inhibition confirmed, round 2. 1,100 compounds, 15% hits. AID 504841. shares compounds with RECQ1 inh-1. Potency, µM (doses to about 119 µM), inactives show top-dose activity, negative = inhibition, hits mostly inhibitors. recombinant RECQ1 DNA unwinding, red fluorescence; further: nearly all actives have a fitted effect of over 50% in size
* marks the source's active call; other numbers are inactive results; i = inactive; u = inconclusive; x = no result given; [ ] = remark or other dose. The list is not random: actives were taken first. Their share in the collection is about 0.74%. The call rests on the fitted dose curve; in most records, active means well fitted curve in the direction sought with a large enough effect; inconclusive means small, poorly fitted or top-dose-only effect, or another doubt; inactive means no such curve, though single readings can be large; an effect the other way counts as inactive or inconclusive. Unless noted, on the % scale 0 is the no-effect control and ±100 the full control effect; potency means the concentration at half of the fitted maximal effect.

SMILES	APE1 inh	FEN1 inhibitor	BLM helicase inh	RECQ1 inh-1	PGK inhibitor	RECQ1 inh-2	others
CCOC(=O)Nc1ccc2c(c1)N(C(=O)CCN1CCOCC1)c1ccccc1S2	-1.0%	3.8%	-3.4%	-6.8%	1.0%	x
CCn1cc(C(=O)OC(C)C(=O)Nc2c(C)n(C)n(-c3ccccc3)c2=O)c(=O)c2ccc(C)nc21 (stereo not given)	8.5%	0.0%	0.3%	i	0.5%	x
CCN(CC)C(=S)S	x	x	3.3%	x	x	x
COc1ccc(C(=O)NCc2ccc3c(c2)cc(C)n3C)cc1	u	-29.8%	-5.4%	u	2.3%	-0.1%
O=C(NC(Cc1ccccc1)C(=O)O)/C(=C/c1ccco1)NC(=O)c1cccc([N+](=O)[O-])c1 (stereo not given)	-9.7%	-11.4%	-1.5%	i	x	x	RECQ1 conf=4.5%;RECQ1 ADP FP=-3.7%
CCOC(=O)N1CCN(C(=O)CN(c2ccccc2)S(C)(=O)=O)CC1	2.2%	-0.9%	-4.3%	i	5.7%	x
Cc1ccc2c(c1)c1nnc(SCC(=O)N3CCCc4ccccc43)nc1n2CC(=O)O	2.3%	-2.6%	-7.8%	8.5%	-9.3%	x	RECQ1 conf=16.0%;RECQ1 ADP FP=u
Oc1ccc(N=Cc2ccc(-c3cccs3)s2)cc1	u	u	u	6.31µM*	-9.0%	x	RECQ1 conf=10.1%[114 µM];RECQ1 ADP FP=50.1µM*
CCn1cc(C(=O)OCC(=O)Nc2c(C)n(C)n(-c3ccccc3)c2=O)c(=O)c2ccc(C)nc21	0.0%	-6.7%	-1.3%	i	i	x	RECQ1 conf=10.8%;RECQ1 ADP FP=u
Cc1ccccc1CC1(CO)CCCN(Cc2ccc(C#CC(C)(C)O)cc2)C1 (stereo not given)	1.5%	4.0%	-3.7%	18.6%	12.1%	x
CCCn1nnc(NC(=S)NC(=O)/C=C/c2ccco2)n1	u	u	-0.8%	u	-3.6%	-5.4%
COCC(=O)N(C)C1(c2nnnn2CCOC(=O)Nc2cccc3ccccc23)CCCC1	-8.8%	-11.1%	-13.0%	31.6µM*	1.9%	-9.0%
O=C(O)c1ccc(Nc2cc(Cl)c3nonc3c2[N+](=O)[O-])cc1	-5.7%	u	-2.3%	10.2%	5.0%	x
CNc1ccc(/C=C(\CCC(=O)O)c2nc3ccccc3s2)cc1[N+](=O)[O-]	35.5µM*	-9.3%	-29.3%	35.5µM*	u	31.6µM*
NS(=O)(=O)c1cc2c(cc1Cl)N[C@@H](CC1CCCC1)NS2(=O)=O	x	x	0.0%[21.4 µM]	-6.0%[25.9 µM]	x	x
CC1=NN(c2ccc(N)cc2)C(=O)C1	u	u	-23.9%	u	-13.6%	-1.6%
CCC(Sc1nc2ccsc2c(=O)n1CCC(=O)O)C(=O)Nc1ccc(Cl)cc1 (stereo not given)	x	x	x	x	-8.0%	x
COc1cc(C(=O)NC(=S)Nc2ccc(N3CCCC3)cc2)cc(OC)c1OC	-10.0%	8.3%	-3.2%	u	-4.9%	-9.7%
CNC(=O)CSc1nnc(-c2ccco2)n1-c1cc(C)ccc1C	47.2%	-0.6%	-1.9%	x	i	x
COc1ccc(NC(=O)CN2C(=O)/C(=C3\SC(=S)N(CCC(=O)O)C3=O)c3ccccc32)cc1	34.5%	-21.2%	-3.5%	x	-17.1%	x
C[C@@H]1CN([C@@H](C)CO)C(=O)c2cc(-c3cccnc3)cnc2O[C@H]1CN(C)C(=O)c1cccc(F)c1	x	x	x	x	8.9%	x
CCOC(=O)c1c(NC(C)=O)sc(C(=O)NC2CCCC2)c1C	15.1%	-1.8%	-4.9%	x	-8.8%	x
CCCCOc1ccc(C(=O)Nc2ccc(CN3CCOCC3)cc2)cc1	15.6%	9.8%	-6.4%	x	-0.6%	x
COC(=O)C1=C(C)N2C(=O)CSC2=NC1c1ccc2c(c1)OCO2 (stereo not given)	9.8%	-1.0%	-6.0%	u	0.4%	-16.4%
CCCNC(=O)OCCC12CC3CC(CC(C3)C1)C2	-1.8%	-1.5%	-9.3%	2.3%	0.3%	x
SMILES	APE1 inh	FEN1 inhibitor	BLM helicase inh	RECQ1 inh-1	PGK inhibitor	RECQ1 inh-2	others
CC(C)(Oc1ccc(Cl)cc1)C(=O)NC1=NN(c2ccccc2)C(=O)C1	10.0%	-12.5%	-6.4%	u	-3.7%	-19.8%
Cc1cc(=O)c2c(O)c3c(O)cc(O)c4c5c(O)cc(O)c6c(O)c7c(=O)cc(C)c8c1c2c(c34)c(c65)c78	3.16µM*	x	20µM*	0.562µM*	x	x	RECQ1 conf=u;RECQ1 ADP FP=0.141µM*
CCC(C)NC(=O)c1ccccc1NC(=O)c1ccc(CSc2ccc(C)cc2)cc1 (stereo not given)	7.8%	-4.6%	-3.6%	5.01µM*	-8.9%	-16.3%	RECQ1 conf=-7.9%[114 µM];RECQ1 ADP FP=5.1%[91.9 µM]
Cc1ccc(Nc2nc(N)c([N+](=O)[O-])c(NCc3ccco3)n2)cc1C	-1.8%	-26.3%	u	35.5µM*	2.8%	50.1µM*
COc1ccc(C(=O)N/N=C/c2ccc(N3CCOCC3)s2)cc1OC	-3.2%	-20.5%	x	x	i	x
CCCCCCCCCCCCCCCCCCN(CCCCCCCCCCCCCCCCCC)c1ccc(/C=C/c2ccnc3ccccc23)cc1	x	-2.6%	x	x	x	x
O=C(N/N=C/c1cccc(NC(=O)c2ccc(Cl)cc2)c1)c1ccc(O)cc1	u	5.2%	-0.6%	17.8µM*	-2.0%	x	RECQ1 conf=112µM*;RECQ1 ADP FP=19.3%[91.9 µM]
O=C(Nc1ccc(-n2nncc2-c2ccco2)cc1)c1cc2ccccc2oc1=O	u	-22.3%	-18.3%	6.31µM*	4.2%	u	RECQ1 conf=4.47µM*;RECQ1 ADP FP=4.0%[91.9 µM]
CCc1ccc(C(=O)OCC(=O)Nc2c(C)n(C)n(-c3ccccc3)c2=O)cc1	x	x	x	x	-2.8%	x
CCc1ccc(-n2nnnc2SCC(=O)Nc2ccc(NC(C)=O)cc2)cc1	-1.5%	1.6%	-0.2%	x	-8.3%	x
Cc1ccc(-c2csc(NC(=O)CN3CCC(C(N)=O)CC3)n2)cc1	-4.4%	4.6%	-3.1%	x	i	x
Cc1cc2ncn(-c3ncnc4sc5c(c34)CCCC5)c2cc1C	4.3%	0.0%	-7.0%	-10.9%	i	x
CC1=C(C(=O)Nc2ccccc2)C(c2ccc(Cl)cc2)n2c(s/c(=C/c3cccc(OCC(=O)O)c3)c2=O)=N1 (stereo not given)	8.3%	u	-22.9%	4.3%	u	x
Cc1cc(/C=C/c2ccc3cc(N(C)C)ccc3[n+]2C)c(C)n1-c1ccccc1	u	x	-23.2%	25.1µM*	x	x	RECQ1 conf=271.1%;RECQ1 ADP FP=39.8µM*
